Laboratory results: PubChem BioAssay AID1159580 (chemical genetic matrix, 2015)
Several values for one entry are separate records, joined by “and”; a condition that tells them apart may be missing. Identical values can stand only once. In all, about 5,500 compounds went through this assay and about 2,000 (36%) were called active. About 18% were inconclusive and are not listed. Cut-off read from the data, not from the text of the source: active = normalized growth mostly below about 0.91 (no sharp cut-off); inconclusive = no clear call, values can overlap the other calls; inactive = mostly above about 0.92. This is one part of the list.

Test: chemical genetic growth profiling, strain panel (AID 1159580);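 note: tested at 20 µM; growth read once vehicle control cultures reached saturation at 30 °C; 1 = growth at the plate median or of vehicle wells; lower values mean less growth of the strain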
Conditions: S. cerevisiae deletion strains, growth OD

Measured: normalized growth

NS(=O)(=O)c1cc2c(cc1Cl)NC(CSCc1ccccc1)=NS2(=O)=O
inactive: locus YAL021C, strain ccr4, hits give low values 0.986 | locus YAL026C, strain drs2, hits give low values 1.01 | locus YAL030W, strain snc1, hits give low values 1.01 | locus YBL061C, strain skt5, hits give low values 1.02 | locus YBR009C, strain hhf1, hits give low values 0.993 | locus YBR021W, strain FUR4, hits give low values 0.973 | locus YBR023C, strain chs3, hits give low values 1.04 | locus YBR171W, strain sec66, hits give low values 1.03 | locus YBR229C, strain ROT2, hits give low values 0.986 | locus YBR231C, strain swc5, hits give low values 1.02 | locus YBR279W, strain paf1, hits give low values 1.01 | locus YCL011C, strain gbp2, hits give low values 1.01 | locus YCL016C, strain dcc1, hits give low values 0.993 | locus YCL029C, strain bik1, hits give low values 0.988 | locus YCL061C, strain MRC1, hits give low values 1.01 | locus YCL069W, strain vba3, hits give low values 1.01 | locus YCR088W, strain abp1, hits give low values 1.01 | locus YDL005C, strain med2, hits give low values 1 | locus YDL035C, strain GPR1, hits give low values 1.04 | locus YDL040C, strain nat1, hits give low values 0.995 | locus YDL074C, strain BRE1, hits give low values 0.99 | locus YDL101C, strain DUN1, hits give low values 0.973 | locus YDL134C, strain PPH21, hits give low values 1.02 | locus YDL185W, strain tfp1, hits give low values 0.989 | locus YDL192W, strain arf1, hits give low values 0.997 | locus YDR001C, strain nth1, hits give low values 1.03 | locus YDR069C, strain doa4, hits give low values 1.04 | locus YDR101C, strain arx1, hits give low values 0.987 | locus YDR137W, strain rgp1, hits give low values 1.02 | locus YDR159W, strain sac3, hits give low values 1 | locus YDR162C, strain NBP2, hits give low values 1.03 | locus YDR195W, strain ref2 1.03 | locus YDR297W, strain sur2, hits give low values 1.02 | locus YDR318W, strain mcm21, hits give low values 0.991 | locus YDR334W, strain swr1, hits give low values 1.02 | locus YDR335W, strain msn5, hits give low values 1.02 | locus YDR388W, hits give low values 0.978 | locus YDR392W, strain spt3, hits give low values 0.948 | locus YDR502C, strain sam2, hits give low values 0.988 | locus YEL003W, strain gim4, hits give low values 1.03 | locus YEL037C, strain rad23, hits give low values 1.02 | locus YEL061C, strain CIN8 (second series), hits give low values 1.05 | locus YEL061C, strain CIN8, hits give low values 0.995 | locus YER015W, strain faa2, hits give low values 1.01 | locus YER016W, strain bim1, hits give low values 1 | locus YER110C, hits give low values 0.965 | locus YER111C, strain swi4, hits give low values 1.03 | locus YER155C, strain BEM2 (second series), hits give low values 1.04 | locus YER155C, strain BEM2, hits give low values 0.981 | locus YER167W, strain BCK2, hits give low values 1 | locus YFR010W, strain ubp6, hits give low values 1.03 | locus YGL078C, strain dbp3, hits give low values 0.991 | locus YGL086W, strain mad1, hits give low values 0.989 | locus YGL167C, strain pmr1, hits give low values 1.03 | locus YGL173C, strain kem1, hits give low values 1.01 | locus YGL227W, strain vid30, hits give low values 1.02 | locus YGL240W, strain doc1, hits give low values 1.03 | locus YGL248W, strain PDE1, hits give low values 0.98 | locus YGL253W, strain hxk2, hits give low values 1.01 | locus YGR078C, strain PAC10, hits give low values 0.986 | locus YGR135W, strain pre9, hits give low values 0.992 | locus YGR252W, strain gcn5, hits give low values 1.01 | locus YHR013C, strain ard1, hits give low values 0.975 | locus YHR027C, strain rpn1, hits give low values 1.01 | locus YHR030C, strain SLT2, hits give low values 0.99 and 0.983 | locus YHR079C, strain IRE1 (second series), hits give low values 0.984 | locus YHR079C, strain IRE1, hits give low values 0.977 | locus YHR094C, strain hxt1, hits give low values 0.97 | locus YHR129C, strain ARP1, hits give low values 0.984 | locus YHR142W, strain chs7, hits give low values 1.02 | locus YHR200W, strain rpn10, hits give low values 0.989 | locus YIL066C, strain RNR3, hits give low values 1.01 | locus YIL073C, strain SPO22, hits give low values 0.99 | locus YIL125W, strain kgd1, hits give low values 0.986 | locus YIR030C, strain dcg1, hits give low values 0.993 | locus YJL092W, strain hpr5, hits give low values 1.02 | locus YJL095W, strain BCK1 (second series), hits give low values 1.02 | locus YJL095W, strain BCK1, hits give low values 0.954 and 0.975 | locus YJL115W, strain asf1, hits give low values 1.02 | locus YJL129C, strain trk1, hits give low values 1.06 | locus YJL134W, strain LCB3, hits give low values 0.987 | locus YJL154C, strain vps35, hits give low values 1.03 | locus YJL164C, strain tpk1, hits give low values 0.977 | locus YJL166W, strain qcr8, hits give low values 1.04 | locus YJL168C, strain set2, hits give low values 0.992 | locus YJL187C, strain SWE1 (second series), hits give low values 0.965 | locus YJR043C, strain POL32, hits give low values 1.04 | locus YJR066W, strain TOR1, hits give low values 0.931
